Several values for one entry are separate records, joined by “and”; a condition that tells them apart may be missing. Identical values can stand only once. This is part of a sample that, as a whole, favours compounds with a hit. Of some 83,000 tested, about 20% had one in any assay.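 Results are percent growth after 48 hours of single-concentration exposure. 100 means growth as in untreated cells, lower positive values show inhibition; negative values down to -100 show cell death.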 Activity calls are given as the source filed them. Rule for the calls: active = growth percent below 10; inactive = the rest. Where a SMILES comes first, the peptide text is derived from it. [ ]: non-standard residue; d: D form. ξ: configuration not given here. ξV = CC(C)C(N)C(=O)O
Experiments:
Assay in all cases: NCI-60 one-dose screen, 48 h (100 = growth as untreated, 0 = no growth, -100 = all killed)
NCI-H23 lung = system: NCI-H23 lung
NCI-H226 lung = system: NCI-H226 lung
HOP-62 NSCLC = system: HOP-62 NSCLC
NCI-H460 lung = system: NCI-H460 lung
HOP-92 NSCLC = system: HOP-92 NSCLC
NCI-H522 lung = system: NCI-H522 lung
A549/ATCC NSCLC = system: A549/ATCC NSCLC
786-0 renal = system: 786-0 renal
COLO 205 colon = system: COLO 205 colon
NCI-H322M lung = details: 10 µM

Measured: growth

COc1cccc2c1C(=O)c1c(O)c3c(c(O)c1C2=O)C[C@@](O)(C(=O)CO)C[C@@H]3OC1CC(N)C(O)C(C)O1 (some centres not stated)
active: NCI-H226 lung; 10 µM -18.3% | HOP-62 NSCLC; 10 µM 6.93% | NCI-H460 lung; 1 µM -31.1% | NCI-H460 lung; 2.5 µM 9.19% | NCI-H460 lung; 10 µM 0.571% | HOP-92 NSCLC; 10 µM -22.8% | NCI-H522 lung; 1 µM -10.4% | NCI-H522 lung; 10 µM -38% | A549/ATCC NSCLC; 10 µM -30.5% | 786-0 renal; 1 µM -14.3% | 786-0 renal; 10 µM 4.5% | COLO 205 colon; 10 µM -47.4%
inactive: NCI-H23 lung; 0.0025 µM 90% | NCI-H23 lung; 1 µM 28.2% | NCI-H23 lung; 2.5 µM 33.1% | NCI-H23 lung; 10 µM 33.3% | NCI-H226 lung; 0.0025 µM 84% | NCI-H226 lung; 2.5 µM 23.1% | HOP-62 NSCLC; 0.0025 µM 88.3% | HOP-62 NSCLC; 2.5 µM 31.5% | NCI-H460 lung; 0.0025 µM 73.4% | HOP-92 NSCLC; 0.0025 µM 85.2% | HOP-92 NSCLC; 2.5 µM 51% | NCI-H522 lung; 0.0025 µM 78.3% | A549/ATCC NSCLC; 0.0025 µM 73% | A549/ATCC NSCLC; 1 µM 33.7% | A549/ATCC NSCLC; 2.5 µM 36.5% | 786-0 renal; 0.0025 µM 84.4% | 786-0 renal; 2.5 µM 26.8% | COLO 205 colon; 0.0025 µM 85.8% | COLO 205 colon; 1 µM 53.8% | COLO 205 colon; 2.5 µM 56.7%

CCCCCCCCCCCCCCCCCCOCC(COP(=O)([O-])OCC[N+](C)(C)C)OC (configuration not stated)
active: COLO 205 colon; 10 µM 2.62%
inactive: NCI-H23 lung; 10 µM 89.1% | NCI-H226 lung; 10 µM 93.9% | NCI-H322M lung 107% | HOP-62 NSCLC; 10 µM 44% | NCI-H460 lung; 10 µM 46.4% | HOP-92 NSCLC; 10 µM 59.9% | NCI-H522 lung; 10 µM unless noted 73% | A549/ATCC NSCLC; 10 µM 97.5% | 786-0 renal; 10 µM 87.6%

O=C1NC(=O)c2cc([N+](=O)[O-])ccc21
inactive: NCI-H23 lung; 10 µM 105% | NCI-H226 lung; 10 µM 97.7% | NCI-H322M lung 99% | HOP-62 NSCLC; 10 µM 101% | NCI-H460 lung; 10 µM 105% | HOP-92 NSCLC; 10 µM 82.3% | NCI-H522 lung; 10 µM unless noted 102% | A549/ATCC NSCLC; 10 µM 107% | 786-0 renal; 10 µM 112% | COLO 205 colon; 10 µM 111%

CC(C)C(NC(=O)CN)C(=O)O (configuration not stated) (H-Gly-[ξV]-OH)
inactive: NCI-H23 lung; 10 µM 101% and 106% | NCI-H226 lung; 10 µM 102% and 100% | NCI-H322M lung 100% and 105% | HOP-62 NSCLC; 10 µM 106% and 98% | NCI-H460 lung; 10 µM 113% and 103% | HOP-92 NSCLC; 10 µM 102% | NCI-H522 lung; 10 µM unless noted 95.9% and 89.7% | A549/ATCC NSCLC; 10 µM 95% and 99.2% | 786-0 renal; 10 µM 95.1% and 106% | COLO 205 colon; 10 µM 117% and 113%

CN1CCN(CCCN2c3ccccc3Sc3ccc(C(F)(F)F)cc32)CC1
inactive: NCI-H23 lung; 10 µM 69.9% | NCI-H226 lung; 10 µM 101% | NCI-H322M lung 69.7% | HOP-62 NSCLC; 10 µM 61.8% | NCI-H460 lung; 10 µM 33.6% | NCI-H522 lung; 10 µM unless noted 73% | A549/ATCC NSCLC; 10 µM 59.4% | 786-0 renal; 10 µM 37.2%
active: COLO 205 colon; 10 µM -79%

OCC(O)C(O)C(O)C(/C=N/Nc1ccccc1)=N/Nc1ccccc1 (configuration not stated)
inactive: NCI-H23 lung; 10 µM 93.1% | NCI-H226 lung; 10 µM 91.4% | NCI-H322M lung 68.9% | HOP-62 NSCLC; 10 µM 70.2% | NCI-H460 lung; 10 µM 89.9% | HOP-92 NSCLC; 10 µM 75.1% | NCI-H522 lung; 10 µM unless noted 55.5% | A549/ATCC NSCLC; 10 µM 87.3% | 786-0 renal; 10 µM 107% | COLO 205 colon; 10 µM 96.5%

CC(=O)OCC(OC(C)=O)C(OC(C)=O)C(OC(C)=O)C(OC(C)=O)C(/C=N/Nc1ccccc1)=N/Nc1ccccc1 (configuration not stated)
inactive: NCI-H23 lung; 10 µM 79.9% | NCI-H226 lung; 10 µM 72.7% | HOP-62 NSCLC; 10 µM 66.8% | NCI-H460 lung; 10 µM 65.2% | HOP-92 NSCLC; 10 µM 79.5% | NCI-H522 lung; 10 µM unless noted 40.6% | A549/ATCC NSCLC; 10 µM 60.9% | 786-0 renal; 10 µM 63.6% | COLO 205 colon; 10 µM 97.1%

NNc1ccc2ccccc2c1
inactive: NCI-H23 lung; 10 µM 87.9% and 94.4% | NCI-H226 lung; 10 µM 87.3% and 85.8% | HOP-62 NSCLC; 10 µM 81.1% and 97.4% | NCI-H460 lung; 10 µM 105% | HOP-92 NSCLC; 10 µM 97% and 95.6% | NCI-H522 lung; 10 µM unless noted 79.5% and 98.6% | A549/ATCC NSCLC; 10 µM 102% and 106% | 786-0 renal; 10 µM 99.8% and 98.3% | COLO 205 colon; 10 µM 94% and 109%

COC(=O)C1C(O)C(C)C(O)C(C)C=C(C)C2=C3C(=C(C)C(=O)c4c(O)c(c(C)c(OC(C)=O)c43)NC(=O)C(C)=C/C=C\C(C)C(O)C(C)C1O)OCO2 (configuration not stated)
active: HOP-92 NSCLC; 10 µM -5.62%
inactive: NCI-H23 lung; 10 µM 107% | NCI-H226 lung; 10 µM 104% | NCI-H460 lung; 10 µM 114% | NCI-H522 lung; 10 µM unless noted 75.3% | A549/ATCC NSCLC; 10 µM 112% | 786-0 renal; 10 µM 101% | COLO 205 colon; 10 µM 125%
